Data as given in the supplement of paper PMC11732987, “Enantioselective OTUD7B fragment discovery through chemoproteomics screening and high-throughput optimisation” (Communications Chemistry, 2025).

Tests used:
Assay in all cases: log2 ratio of Biotin-Ahx-Ub-VS probe labelling (fragment/DMSO); higher = less target engagement (more negative = stronger competition), active = hit call of the paper (q ≤ 0.05, log2 ratio ≤ -1)
Conditions in all cases: compound concentration: 200 uM; treatment time: 3 h
[1] = target: T1, USP42 (UniProt Q9H9J4)
T1 sequence (whole entry): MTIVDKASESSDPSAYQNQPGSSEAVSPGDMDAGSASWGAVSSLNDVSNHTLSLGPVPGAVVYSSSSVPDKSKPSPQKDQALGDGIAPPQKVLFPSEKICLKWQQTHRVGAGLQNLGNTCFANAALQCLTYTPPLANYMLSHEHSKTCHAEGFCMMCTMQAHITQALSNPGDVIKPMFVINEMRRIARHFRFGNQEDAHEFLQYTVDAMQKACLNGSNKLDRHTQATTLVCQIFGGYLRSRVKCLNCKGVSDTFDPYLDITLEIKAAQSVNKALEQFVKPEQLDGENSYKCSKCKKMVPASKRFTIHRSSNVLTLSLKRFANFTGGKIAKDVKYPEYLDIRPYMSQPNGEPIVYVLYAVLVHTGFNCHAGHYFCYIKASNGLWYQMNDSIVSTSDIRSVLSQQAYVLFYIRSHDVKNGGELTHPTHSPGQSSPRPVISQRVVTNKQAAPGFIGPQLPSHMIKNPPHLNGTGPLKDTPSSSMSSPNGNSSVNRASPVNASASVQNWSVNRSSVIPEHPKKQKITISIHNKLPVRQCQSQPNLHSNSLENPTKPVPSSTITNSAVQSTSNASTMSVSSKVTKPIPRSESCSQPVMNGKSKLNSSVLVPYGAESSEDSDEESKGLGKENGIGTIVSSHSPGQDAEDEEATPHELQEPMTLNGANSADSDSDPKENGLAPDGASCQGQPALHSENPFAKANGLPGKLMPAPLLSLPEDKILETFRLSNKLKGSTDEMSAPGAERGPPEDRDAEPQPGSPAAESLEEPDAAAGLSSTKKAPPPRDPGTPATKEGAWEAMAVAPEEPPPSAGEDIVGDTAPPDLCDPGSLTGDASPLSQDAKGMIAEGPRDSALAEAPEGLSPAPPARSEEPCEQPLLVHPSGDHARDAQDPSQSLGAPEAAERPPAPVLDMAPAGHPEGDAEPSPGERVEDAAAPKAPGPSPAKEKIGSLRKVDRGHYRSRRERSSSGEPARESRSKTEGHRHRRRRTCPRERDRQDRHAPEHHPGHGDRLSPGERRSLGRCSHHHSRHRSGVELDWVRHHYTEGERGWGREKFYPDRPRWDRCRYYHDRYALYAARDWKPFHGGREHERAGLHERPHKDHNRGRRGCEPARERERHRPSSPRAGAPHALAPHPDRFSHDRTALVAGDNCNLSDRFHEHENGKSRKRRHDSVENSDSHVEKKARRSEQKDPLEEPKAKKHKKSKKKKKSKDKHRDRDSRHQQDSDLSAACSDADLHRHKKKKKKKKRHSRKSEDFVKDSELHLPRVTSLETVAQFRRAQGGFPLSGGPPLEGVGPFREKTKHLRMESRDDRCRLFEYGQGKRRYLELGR
Outline: (§1)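 Fragment (200 µM) or vehicle was incubated for 3 h with triplicate HEK293T lysate samples of 495 µg, which were then treated with Biotin-Ahx-Ub-VS at 0.5 µM final for 1 h. Labelled DUBs were enriched on NeutrAvidin, digested with LysC and trypsin, and analysed by diaPASEF LC-MS/MS. Values are average log2 fragment/vehicle ratios from an unpaired t-test on global-median-normalised Spectronaut label-free quantities, using proteins with ≥2 unique peptides.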

[2] = target: USP46 (UniProt P62068)
Outline: as §1

[3] = target: T2, USP47 (UniProt Q96K76)
T2 sequence (whole entry): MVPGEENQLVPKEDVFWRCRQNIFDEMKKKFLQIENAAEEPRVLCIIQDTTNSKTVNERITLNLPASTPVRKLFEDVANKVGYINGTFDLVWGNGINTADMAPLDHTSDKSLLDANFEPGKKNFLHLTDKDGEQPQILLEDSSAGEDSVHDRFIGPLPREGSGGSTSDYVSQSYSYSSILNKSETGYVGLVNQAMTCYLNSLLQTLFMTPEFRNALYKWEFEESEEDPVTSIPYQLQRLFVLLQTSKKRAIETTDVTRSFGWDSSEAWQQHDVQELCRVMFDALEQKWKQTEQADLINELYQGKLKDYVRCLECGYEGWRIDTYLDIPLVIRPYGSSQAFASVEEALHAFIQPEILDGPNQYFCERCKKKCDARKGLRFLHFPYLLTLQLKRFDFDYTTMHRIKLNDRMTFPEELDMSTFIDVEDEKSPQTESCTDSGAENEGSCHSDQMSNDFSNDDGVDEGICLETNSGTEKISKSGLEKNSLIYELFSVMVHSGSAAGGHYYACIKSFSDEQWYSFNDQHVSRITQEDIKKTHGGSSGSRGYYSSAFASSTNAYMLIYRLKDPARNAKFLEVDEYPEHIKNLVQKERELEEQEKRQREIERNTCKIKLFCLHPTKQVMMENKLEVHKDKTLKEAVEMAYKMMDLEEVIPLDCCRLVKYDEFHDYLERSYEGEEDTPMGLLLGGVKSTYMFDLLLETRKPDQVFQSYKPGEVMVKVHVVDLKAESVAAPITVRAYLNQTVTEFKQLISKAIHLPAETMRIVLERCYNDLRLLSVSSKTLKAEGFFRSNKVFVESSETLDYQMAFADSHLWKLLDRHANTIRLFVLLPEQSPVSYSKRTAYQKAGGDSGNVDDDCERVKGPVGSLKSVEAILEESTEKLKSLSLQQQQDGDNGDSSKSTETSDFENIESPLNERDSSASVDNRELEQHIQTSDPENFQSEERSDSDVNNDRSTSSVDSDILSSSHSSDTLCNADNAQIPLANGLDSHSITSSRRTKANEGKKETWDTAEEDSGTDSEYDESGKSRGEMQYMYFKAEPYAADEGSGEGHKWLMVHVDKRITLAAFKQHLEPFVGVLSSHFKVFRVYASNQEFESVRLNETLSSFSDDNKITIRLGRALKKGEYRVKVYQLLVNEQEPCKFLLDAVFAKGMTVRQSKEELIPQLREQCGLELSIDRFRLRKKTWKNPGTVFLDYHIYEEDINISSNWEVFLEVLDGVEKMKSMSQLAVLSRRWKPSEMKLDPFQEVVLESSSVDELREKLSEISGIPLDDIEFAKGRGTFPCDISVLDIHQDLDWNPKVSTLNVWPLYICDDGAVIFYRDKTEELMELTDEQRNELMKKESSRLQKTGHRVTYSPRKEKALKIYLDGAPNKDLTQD
Outline: as §1

[4] = target: T3, USP48 (UniProt Q86UV5)
T3 sequence (whole entry): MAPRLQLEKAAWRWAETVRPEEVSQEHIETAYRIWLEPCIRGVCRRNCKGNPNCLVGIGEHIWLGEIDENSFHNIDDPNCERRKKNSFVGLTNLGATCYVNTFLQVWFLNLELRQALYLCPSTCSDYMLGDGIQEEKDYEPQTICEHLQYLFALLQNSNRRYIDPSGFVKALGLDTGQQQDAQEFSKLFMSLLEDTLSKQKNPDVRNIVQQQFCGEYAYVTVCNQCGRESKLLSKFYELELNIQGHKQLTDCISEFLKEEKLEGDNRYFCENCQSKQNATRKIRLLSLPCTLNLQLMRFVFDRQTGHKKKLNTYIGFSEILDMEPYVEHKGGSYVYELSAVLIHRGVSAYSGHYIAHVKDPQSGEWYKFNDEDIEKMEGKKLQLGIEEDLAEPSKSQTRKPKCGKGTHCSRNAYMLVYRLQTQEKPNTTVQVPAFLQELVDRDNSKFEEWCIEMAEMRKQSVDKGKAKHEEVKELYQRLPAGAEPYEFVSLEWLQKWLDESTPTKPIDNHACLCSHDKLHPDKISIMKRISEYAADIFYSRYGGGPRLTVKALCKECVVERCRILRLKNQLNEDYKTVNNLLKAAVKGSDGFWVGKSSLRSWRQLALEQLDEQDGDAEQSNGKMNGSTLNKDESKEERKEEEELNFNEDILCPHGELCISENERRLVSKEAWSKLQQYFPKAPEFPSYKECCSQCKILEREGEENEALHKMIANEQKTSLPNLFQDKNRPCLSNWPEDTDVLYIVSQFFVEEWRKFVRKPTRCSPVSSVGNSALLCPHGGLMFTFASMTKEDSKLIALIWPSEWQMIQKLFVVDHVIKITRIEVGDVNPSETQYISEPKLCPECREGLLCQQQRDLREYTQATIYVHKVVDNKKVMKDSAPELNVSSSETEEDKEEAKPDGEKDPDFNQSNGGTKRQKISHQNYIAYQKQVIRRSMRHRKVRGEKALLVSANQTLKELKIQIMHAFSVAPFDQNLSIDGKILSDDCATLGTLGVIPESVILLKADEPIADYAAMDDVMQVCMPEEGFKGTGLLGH
Outline: as §1

[5] = target: T4, USP5 (UniProt P45974)
T4 sequence (whole entry): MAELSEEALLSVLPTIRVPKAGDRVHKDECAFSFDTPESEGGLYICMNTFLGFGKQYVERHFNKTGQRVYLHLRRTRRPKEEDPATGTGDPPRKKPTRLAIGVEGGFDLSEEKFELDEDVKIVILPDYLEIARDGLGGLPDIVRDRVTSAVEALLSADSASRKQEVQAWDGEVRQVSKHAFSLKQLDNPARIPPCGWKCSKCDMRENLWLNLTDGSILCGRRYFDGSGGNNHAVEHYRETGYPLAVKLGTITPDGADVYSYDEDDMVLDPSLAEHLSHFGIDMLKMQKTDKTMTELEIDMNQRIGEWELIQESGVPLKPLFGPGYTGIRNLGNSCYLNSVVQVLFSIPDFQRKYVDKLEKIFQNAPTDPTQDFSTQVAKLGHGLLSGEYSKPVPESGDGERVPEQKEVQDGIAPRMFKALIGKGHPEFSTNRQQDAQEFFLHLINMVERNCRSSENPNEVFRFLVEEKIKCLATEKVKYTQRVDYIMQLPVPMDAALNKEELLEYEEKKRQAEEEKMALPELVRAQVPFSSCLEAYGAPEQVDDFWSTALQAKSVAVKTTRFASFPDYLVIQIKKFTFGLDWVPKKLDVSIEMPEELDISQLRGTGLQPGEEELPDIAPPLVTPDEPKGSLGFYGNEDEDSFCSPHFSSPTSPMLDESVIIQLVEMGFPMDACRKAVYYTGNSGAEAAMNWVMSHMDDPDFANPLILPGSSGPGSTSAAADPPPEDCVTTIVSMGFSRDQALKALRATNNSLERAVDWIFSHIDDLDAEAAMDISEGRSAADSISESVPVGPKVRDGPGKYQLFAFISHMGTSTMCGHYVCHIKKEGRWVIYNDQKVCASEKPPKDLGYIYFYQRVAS
Outline: as §1

[6] = target: USP54 (UniProt Q70EL1)
Outline: as §1

[7] = target: USP7 (UniProt Q93009)
Outline: as §1

[8] = target: T5, USP8 (UniProt P40818)
T5 sequence (whole entry): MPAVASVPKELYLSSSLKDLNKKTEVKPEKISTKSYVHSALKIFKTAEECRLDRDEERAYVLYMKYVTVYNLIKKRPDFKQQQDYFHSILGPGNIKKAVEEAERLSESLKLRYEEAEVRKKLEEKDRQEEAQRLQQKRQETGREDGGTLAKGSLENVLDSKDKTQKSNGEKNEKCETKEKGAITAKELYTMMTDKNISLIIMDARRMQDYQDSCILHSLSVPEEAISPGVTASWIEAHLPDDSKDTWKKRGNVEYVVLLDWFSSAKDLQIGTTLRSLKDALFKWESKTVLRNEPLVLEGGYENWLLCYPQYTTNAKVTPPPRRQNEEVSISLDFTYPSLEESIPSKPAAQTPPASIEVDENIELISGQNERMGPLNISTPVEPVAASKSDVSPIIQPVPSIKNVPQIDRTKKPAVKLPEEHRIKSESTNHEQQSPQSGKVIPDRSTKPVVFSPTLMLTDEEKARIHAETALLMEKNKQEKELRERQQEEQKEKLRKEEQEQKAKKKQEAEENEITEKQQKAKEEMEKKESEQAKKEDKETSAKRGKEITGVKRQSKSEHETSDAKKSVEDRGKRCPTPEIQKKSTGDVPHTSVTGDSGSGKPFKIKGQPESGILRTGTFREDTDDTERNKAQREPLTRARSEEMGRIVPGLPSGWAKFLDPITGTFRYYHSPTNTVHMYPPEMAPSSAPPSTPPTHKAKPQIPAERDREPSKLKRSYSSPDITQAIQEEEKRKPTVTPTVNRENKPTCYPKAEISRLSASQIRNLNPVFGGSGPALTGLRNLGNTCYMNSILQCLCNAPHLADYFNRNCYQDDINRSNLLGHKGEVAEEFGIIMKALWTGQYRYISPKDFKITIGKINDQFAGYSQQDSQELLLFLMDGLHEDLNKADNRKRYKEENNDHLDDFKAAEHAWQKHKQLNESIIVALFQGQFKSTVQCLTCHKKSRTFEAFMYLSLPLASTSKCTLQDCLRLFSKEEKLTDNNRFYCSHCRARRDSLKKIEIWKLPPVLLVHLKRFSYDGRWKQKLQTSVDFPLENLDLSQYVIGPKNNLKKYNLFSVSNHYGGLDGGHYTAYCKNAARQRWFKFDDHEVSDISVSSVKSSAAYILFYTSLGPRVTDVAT
Outline: as §1

[9] = target: USP9X (UniProt Q93008)
Outline: as §1

[10] = target: UniProt O00487
Outline: as §1

Measured: log2 ratio of Biotin-Ahx-Ub-VS probe labelling

Sequence of UniProt O00487 (O00487 whole entry): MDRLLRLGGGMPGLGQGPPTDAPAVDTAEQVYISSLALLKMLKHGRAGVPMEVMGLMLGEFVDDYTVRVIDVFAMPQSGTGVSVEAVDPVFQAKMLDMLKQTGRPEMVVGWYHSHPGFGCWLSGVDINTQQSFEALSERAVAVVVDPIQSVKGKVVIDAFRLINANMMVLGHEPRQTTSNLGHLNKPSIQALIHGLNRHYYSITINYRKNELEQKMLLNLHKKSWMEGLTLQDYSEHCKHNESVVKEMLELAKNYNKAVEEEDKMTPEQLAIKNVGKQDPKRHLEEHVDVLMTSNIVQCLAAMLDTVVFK
Sequence of USP46 (P62068 whole entry): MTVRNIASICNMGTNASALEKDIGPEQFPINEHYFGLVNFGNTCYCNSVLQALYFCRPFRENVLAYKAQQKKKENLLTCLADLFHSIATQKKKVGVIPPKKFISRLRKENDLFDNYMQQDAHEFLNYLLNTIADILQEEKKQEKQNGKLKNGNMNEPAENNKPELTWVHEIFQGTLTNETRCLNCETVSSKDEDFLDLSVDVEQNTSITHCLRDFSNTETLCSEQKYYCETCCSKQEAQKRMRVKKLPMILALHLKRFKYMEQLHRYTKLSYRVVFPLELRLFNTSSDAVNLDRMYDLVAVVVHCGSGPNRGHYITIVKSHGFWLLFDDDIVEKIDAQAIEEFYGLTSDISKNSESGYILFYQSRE
Sequence of USP7 (Q93009 whole entry, looked up): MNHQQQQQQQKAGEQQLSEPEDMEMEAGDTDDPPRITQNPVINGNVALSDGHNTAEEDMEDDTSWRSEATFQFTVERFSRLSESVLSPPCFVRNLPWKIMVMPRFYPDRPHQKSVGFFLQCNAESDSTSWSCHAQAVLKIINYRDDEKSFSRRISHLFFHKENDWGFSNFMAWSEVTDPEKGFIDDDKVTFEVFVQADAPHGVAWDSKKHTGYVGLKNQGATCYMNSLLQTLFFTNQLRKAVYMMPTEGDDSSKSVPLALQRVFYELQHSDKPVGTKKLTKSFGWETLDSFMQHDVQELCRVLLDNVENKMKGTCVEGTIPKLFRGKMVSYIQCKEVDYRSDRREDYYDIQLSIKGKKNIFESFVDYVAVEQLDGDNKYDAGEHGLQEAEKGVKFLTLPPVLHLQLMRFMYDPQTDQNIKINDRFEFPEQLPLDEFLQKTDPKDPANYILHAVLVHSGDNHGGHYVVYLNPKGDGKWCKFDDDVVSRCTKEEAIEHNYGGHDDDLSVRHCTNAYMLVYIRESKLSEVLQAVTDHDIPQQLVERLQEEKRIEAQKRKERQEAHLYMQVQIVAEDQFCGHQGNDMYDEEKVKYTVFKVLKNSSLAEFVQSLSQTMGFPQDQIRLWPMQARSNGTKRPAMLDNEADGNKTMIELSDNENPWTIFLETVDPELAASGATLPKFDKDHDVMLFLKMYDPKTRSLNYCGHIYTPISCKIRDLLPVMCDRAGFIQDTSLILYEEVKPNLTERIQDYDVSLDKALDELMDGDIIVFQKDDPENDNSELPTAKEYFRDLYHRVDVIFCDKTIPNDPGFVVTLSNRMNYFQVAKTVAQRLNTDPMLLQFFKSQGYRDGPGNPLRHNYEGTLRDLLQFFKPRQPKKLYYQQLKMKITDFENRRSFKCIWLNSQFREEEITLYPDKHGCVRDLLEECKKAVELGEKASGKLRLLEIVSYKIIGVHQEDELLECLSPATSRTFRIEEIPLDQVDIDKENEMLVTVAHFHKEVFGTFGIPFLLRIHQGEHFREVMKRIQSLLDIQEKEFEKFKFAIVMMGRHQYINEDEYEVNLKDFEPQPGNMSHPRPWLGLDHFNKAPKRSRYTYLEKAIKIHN
Sequence of USP54 (Q70EL1 whole entry): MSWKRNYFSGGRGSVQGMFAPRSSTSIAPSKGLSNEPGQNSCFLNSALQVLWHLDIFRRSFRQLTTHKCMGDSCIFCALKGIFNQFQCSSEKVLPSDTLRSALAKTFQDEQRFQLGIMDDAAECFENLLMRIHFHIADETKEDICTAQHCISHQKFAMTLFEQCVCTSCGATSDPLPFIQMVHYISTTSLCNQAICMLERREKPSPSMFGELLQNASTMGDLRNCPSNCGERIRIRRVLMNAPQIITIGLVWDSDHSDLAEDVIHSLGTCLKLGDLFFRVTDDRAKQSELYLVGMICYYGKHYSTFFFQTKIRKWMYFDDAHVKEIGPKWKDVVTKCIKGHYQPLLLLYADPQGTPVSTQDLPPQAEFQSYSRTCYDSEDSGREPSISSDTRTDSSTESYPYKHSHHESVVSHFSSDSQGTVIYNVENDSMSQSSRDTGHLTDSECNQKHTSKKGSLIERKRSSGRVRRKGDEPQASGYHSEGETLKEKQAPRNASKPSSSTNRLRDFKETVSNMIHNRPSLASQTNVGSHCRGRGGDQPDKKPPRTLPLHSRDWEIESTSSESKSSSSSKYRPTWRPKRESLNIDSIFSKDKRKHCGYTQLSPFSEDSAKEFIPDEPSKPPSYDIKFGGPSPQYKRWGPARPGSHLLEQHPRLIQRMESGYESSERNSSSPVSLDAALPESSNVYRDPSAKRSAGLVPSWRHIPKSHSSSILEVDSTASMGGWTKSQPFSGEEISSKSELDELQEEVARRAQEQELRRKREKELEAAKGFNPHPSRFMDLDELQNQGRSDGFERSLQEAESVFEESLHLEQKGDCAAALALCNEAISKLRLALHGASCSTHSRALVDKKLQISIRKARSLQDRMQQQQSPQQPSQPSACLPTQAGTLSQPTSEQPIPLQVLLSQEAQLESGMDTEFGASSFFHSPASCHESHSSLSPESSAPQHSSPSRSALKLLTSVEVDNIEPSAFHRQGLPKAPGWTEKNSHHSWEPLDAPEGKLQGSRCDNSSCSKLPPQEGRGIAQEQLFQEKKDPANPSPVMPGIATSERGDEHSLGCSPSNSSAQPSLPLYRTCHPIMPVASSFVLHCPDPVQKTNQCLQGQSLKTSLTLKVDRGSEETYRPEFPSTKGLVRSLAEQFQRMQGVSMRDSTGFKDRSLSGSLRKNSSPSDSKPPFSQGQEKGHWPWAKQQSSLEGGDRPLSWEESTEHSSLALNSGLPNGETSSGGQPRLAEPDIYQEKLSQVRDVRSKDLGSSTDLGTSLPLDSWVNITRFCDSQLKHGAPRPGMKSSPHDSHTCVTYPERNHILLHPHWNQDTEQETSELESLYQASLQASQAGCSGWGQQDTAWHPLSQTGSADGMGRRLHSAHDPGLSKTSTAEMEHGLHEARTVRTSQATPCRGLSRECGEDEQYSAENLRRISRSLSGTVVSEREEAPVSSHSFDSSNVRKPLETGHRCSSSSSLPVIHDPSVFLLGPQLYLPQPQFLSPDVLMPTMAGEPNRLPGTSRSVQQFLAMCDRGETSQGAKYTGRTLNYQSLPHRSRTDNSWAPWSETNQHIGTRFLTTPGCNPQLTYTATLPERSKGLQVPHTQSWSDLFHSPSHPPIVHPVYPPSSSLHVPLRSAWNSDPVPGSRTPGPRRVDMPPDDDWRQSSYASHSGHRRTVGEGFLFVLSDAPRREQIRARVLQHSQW

COc1cccc(CN(C)C(=O)CCl)c1
active: [7] -1.43
inactive: [1] -0.309 | [2] -0.0667 | [3] -0.35 | [4] -0.935 | [5] 0.462 | [6] 0.00406 | [8] 0.148 | [9] 0.0455 | [10] 0.0127
